Test results published in PubChem BioAssay AID1159580 (chemical genetic matrix, 2015).
The whole screen tested about 5,500 compounds, of which about 2,000 (36%) were called active. Not shown: some 18% with an inconclusive outcome. Rule as the data show it: active = normalized growth mostly below about 0.91 (no sharp cut-off); inconclusive = no clear call, values can overlap the other calls; inactive = mostly above about 0.92. This is one part of the list.

Experiment: chemical genetic growth profiling, strain panel (AID 1159580);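 also: tested at 20 µM; growth read once vehicle control cultures reached saturation at 30 °C; 1 = growth at the plate median or of vehicle wells; lower values mean less growth of the strain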
Conditions: growth OD
[1] = S. cerevisiae deletion strains, locus YAL013W, strain DEP1, stronger effect = lower value
[2] = S. cerevisiae deletion strains, locus YBR229C, strain ROT2, stronger effect = lower value
[3] = S. cerevisiae deletion strains, locus YDL101C, strain DUN1, stronger effect = lower value
[4] = S. cerevisiae deletion strains, locus YDL134C, strain PPH21, stronger effect = lower value
[5] = S. cerevisiae deletion strains, locus YDR150W, strain NUM1, stronger effect = lower value
[6] = S. cerevisiae deletion strains, locus YEL061C, strain CIN8, stronger effect = lower value
[7] = S. cerevisiae deletion strains, locus YGR078C, strain PAC10, stronger effect = lower value
[8] = S. cerevisiae deletion strains, locus YHR030C, strain SLT2, stronger effect = lower value
[9] = S. cerevisiae deletion strains, locus YHR087W, strain rtc3, stronger effect = lower value
[10] = S. cerevisiae deletion strains, locus YJR043C, strain POL32, stronger effect = lower value
[11] = S. cerevisiae deletion strains, locus YJR075W, strain HOC1, stronger effect = lower value
[12] = S. cerevisiae deletion strains, locus YLR039C, strain RIC1, stronger effect = lower value
[13] = S. cerevisiae deletion strains, locus YLR058C, strain SHM2 (second series), stronger effect = lower value
[14] = S. cerevisiae deletion strains, locus YLR085C, strain ARP6, stronger effect = lower value
[15] = S. cerevisiae deletion strains, locus YLR262C, strain YPT6, stronger effect = lower value
[16] = S. cerevisiae deletion strains, locus YML094W, strain GIM5, stronger effect = lower value
[17] = S. cerevisiae deletion strains, locus YMR219W, strain ESC1, stronger effect = lower value
[18] = S. cerevisiae deletion strains, locus YMR263W, strain SAP30, stronger effect = lower value
[19] = S. cerevisiae deletion strains, locus YMR307W, strain GAS1, stronger effect = lower value
[20] = S. cerevisiae deletion strains, locus YNL153C, strain GIM3, stronger effect = lower value
[21] = S. cerevisiae deletion strains, locus YNL298W, strain CLA4 (second series), stronger effect = lower value
[22] = S. cerevisiae deletion strains, locus YNL322C, strain KRE1, stronger effect = lower value
[23] = S. cerevisiae deletion strains, locus YNR030W, strain Alg12, stronger effect = lower value
[24] = S. cerevisiae deletion strains, locus YOL006C, strain TOP1, stronger effect = lower value
[25] = S. cerevisiae deletion strains, locus YPL055C, strain LGE1, stronger effect = lower value
[26] = S. cerevisiae deletion strains, locus YPL241C, strain CIN2, stronger effect = lower value
[27] = S. cerevisiae deletion strains, locus YPR135W, strain CTF4, stronger effect = lower value

Measured: normalized growth

O=C1CCCN1c1ccc(Cl)c(Cl)c1
active: [16] 0.853 | [26] 0.847
inactive: [1] 0.987 | [2] 0.977 | [3] 0.939 | [4] 0.969 | [5] 0.968 | [6] 0.933 | [7] 0.976 | [8] 0.8 | [9] 0.989 | [10] 0.97 | [11] 0.983 | [12] 0.916 | [13] 0.988 | [14] 0.894 | [15] 0.949 | [17] 0.988 | [18] 0.984 | [19] 0.9 | S. cerevisiae deletion strains, locus YNL128W, strain TEP1, stronger effect = lower value 0.94 | [20] 0.95 | [21] 0.911 | [22] 0.974 | [23] 0.96 | [24] 0.748 | [25] 0.889 | [27] 0.913 | S. cerevisiae strains, strain wild type, stronger effect = lower value 0.978

O=C(Cc1ccc(Cl)c(Cl)c1)OCCN1CCCC1
inactive: S. cerevisiae deletion strains, locus YAL040C, strain CLN3, stronger effect = lower value 1.02 | S. cerevisiae deletion strains, locus YDR363W, strain ESC2, stronger effect = lower value 1.02 | S. cerevisiae deletion strains, locus YER002W, strain NOP16, stronger effect = lower value 0.997 | [7] 0.994 | [20] 0.999 | S. cerevisiae deletion strains, locus YNL175C, strain NOP13, stronger effect = lower value 1.02 | S. cerevisiae deletion strains, locus YNL197C, strain WHI3, stronger effect = lower value 1 | S. cerevisiae deletion strains, locus YNL224C, strain SQS1, stronger effect = lower value 1.01 | [22] 0.99 | S. cerevisiae deletion strains, locus YOR083W, strain WHI5 (second series), stronger effect = lower value 1.03

Cc1ccc(=O)n(Cc2ccc(Cl)c(Cl)c2)n1
inactive: [1] 0.989 | [2] 1.01 | [3] 0.958 | [4] 0.989 | [5] 0.968 | [6] 1 | [7] 0.977 | [8] 0.892 | [9] 1.01 | [10] 0.966 | [11] 0.986 | S. cerevisiae deletion strains, locus YKL190W, strain CNB1, stronger effect = lower value 0.988 | [12] 0.921 | [13] 0.986 | [14] 0.938 | [15] 0.913 | [16] 0.974 | [17] 0.992 | [18] 0.99 | [19] 1.06 | [20] 0.949 | [21] 0.954 | [22] 0.988 | [23] 0.988 | [24] 0.899 | [25] 1.03 | [26] 0.985 | [27] 0.918
